In one assay the target is SLC20A1. Nature of the assay: pooled miR-30 sensor sort-seq; sequence = guide strand. The note with it: shRNA.
TAGCACAAGTAACACTTCCCTC: the sensor-assay potency score (higher = more potent) was -0.562.

On to TTTTCTGTCACCTAGACCCATC, for which the sensor-assay potency score (higher = more potent) was -0.857.

On to TAGCTCTTTGTACAGGCCGGAA, for which the sensor-assay potency score (higher = more potent) was -1.38.

On to TTCACGGTGCTATCTATGCTGG, for which the sensor-assay potency score (higher = more potent) is -1.16.

In the case of TTCTCGTTCAATTTTTCTCTTC, the sensor-assay potency score (higher = more potent) was -0.376.

For TAACAGTCAATAAACTGCTTGC, the sensor-assay potency score (higher = more potent) was 0.0584.

Regarding TAGGCAACTGCACTGCACCATT, the sensor-assay potency score (higher = more potent) was -0.846.

For the sequence TTCAATATCACCAACAGACAAC, the sensor-assay potency score (higher = more potent) is -1.

Another assay addresses SLC22A17. Described as above. The settings on record: shRNA.
For AAGGTCAGCAGCACAATCCCGC, the sensor-assay potency score (higher = more potent) is -0.694.

TGCTCCAGGATCACCTGCCAGC: the sensor-assay potency score (higher = more potent) is -1.29.

With TAGACACCCAGGTCAACACCGG, the sensor-assay potency score (higher = more potent) is -0.269.

For TTCACTATCAGCCACCGTGCGG, the sensor-assay potency score (higher = more potent) is -0.928.

Consider TAACCCAGGAACAGGTAGCCGG, for which the sensor-assay potency score (higher = more potent) is -1.09.

With TCTGTCTGCGGGGTAACCCAGG, the sensor-assay potency score (higher = more potent) is -1.27.

On to TATTGAAACAGAATGATAGAGC, for which the sensor-assay potency score (higher = more potent) was -0.514.

Take TCACTATCAGCCACCGTGCGGA: the sensor-assay potency score (higher = more potent) is -0.275.

Consider TCCGGCAGCAGCATAATGCTGA, for which the sensor-assay potency score (higher = more potent) was -0.933.

Regarding ATTATAGTCCCAATCCTTGAGG, the sensor-assay potency score (higher = more potent) is -1.04.

TGAAACAGAATGATAGAGCAAG: the sensor-assay potency score (higher = more potent) was -0.0667.

A further assay addresses SLC22A1. The description is as above. The settings on record: shRNA.
For the sequence TATAGTTCAGCTCCTCCGCAGG, the sensor-assay potency score (higher = more potent) is -0.994.

Regarding TTTATTGCTTCAGTGTTTCTTT, the sensor-assay potency score (higher = more potent) came to 0.132.

On to TTTCGGTGACATCCTCTTCGAG, for which the sensor-assay potency score (higher = more potent) is -1.03.

Turning to ATGATTATGATGTTTAACCAGT, the sensor-assay potency score (higher = more potent) is -1.09.

Turning to TTTGTGATAACAGCCACCGAGG, the sensor-assay potency score (higher = more potent) was -0.671.

Turning to TTCGGTGACATCCTCTTCGAGG, the sensor-assay potency score (higher = more potent) was 0.00261.

For TGATAGAGCACAGAGTCCGTGA, the sensor-assay potency score (higher = more potent) was -0.157.

Consider TTCTGCAGAGGATAACTCCATC, for which the sensor-assay potency score (higher = more potent) is -0.998.

As for TTTTGTGATAACAGCCACCGAG, the sensor-assay potency score (higher = more potent) was -0.543.

As to TATCTTTATTGCTTCAGTGTTT, the sensor-assay potency score (higher = more potent) was -0.476.

As for TGGTACATGATCGCCACCGTTC, the sensor-assay potency score (higher = more potent) was -1.08.

For the sequence TACATGATCGCCACCGTTCTTC, the sensor-assay potency score (higher = more potent) was -0.241.

Another assay addresses SLC22A7. The assay is described as above. The note with it: shRNA.
For TCGGAGGACACTAGCAGTCTAG, the sensor-assay potency score (higher = more potent) was -0.985.

Regarding TAATAGGAGAAGTTCACTCCGA, the sensor-assay potency score (higher = more potent) was 0.0839.

As for TACAACTCTGAAGTGAACAGGT, the sensor-assay potency score (higher = more potent) came out at 0.517.

As to TCTGAGTGGTCGTACTCCCAGC, the sensor-assay potency score (higher = more potent) was -1.03.

For TTTATTTACAGAATCCTCCCCA, the sensor-assay potency score (higher = more potent) came out at 0.685.

For TAGGGTACAACTCTGAAGTGAA, the sensor-assay potency score (higher = more potent) stood at 0.4.

TTACATAGCTGACGGAGGCTGC: the sensor-assay potency score (higher = more potent) was -0.245.

On to TGAAGCTGTCCTCACACACTGG, for which the sensor-assay potency score (higher = more potent) was -0.999.

Consider TTCTGAGTGGTCGTACTCCCAG, for which the sensor-assay potency score (higher = more potent) is -1.56.

For the origin of these results see the OligoGym collection.
Further: reference of the scale not given here.
